Only some compounds are listed: those with a hit (about 28% of all), similar ones and a draw of the others.
CYP2C9 act = activators of human CYP2C9; P11712; recombinant CYP2C9, luciferin-H conversion, luminescence; hits give high values; factor 1 = untreated enzyme, 0 = blocked; AID 1024; 1.4% of 96,000 active; activation factor at 5 µM;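 active means activation factor of 2 or more for CYP2C9 at a 5 µM dose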
CD11b adhes inh = inhibitors of human CD11b/CD18 binding to fibrinogen; K562 CD11b/CD18 adhesion to fibrinogen, ATPlite luminescence; Mn2+ added to activate the integrin; inhibition, % at 10 µM; P05107+P11215; 0.54% of 93,000 active; AID 1497;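 active means primary inhibition of 50% or more at 10 µM, then 40% or more on retest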
Mac1 fbg enh = CD11b/CD18-fibrinogen binding enhancement | P05107+P11215 | K562 CD11b/CD18 adhesion to fibrinogen, ATPlite luminescence | activation, % at 10 µM | 0.07% of 93,000 active | AID 1499;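 active means 10 µM primary screen giving 50% or more activity, confirmed by 40% or more on retest at that dose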
CYP2C9 inhib = human CYP2C9 inhibition. 20% of 96,000 active. CYP2C9 Supersomes, luciferin-H conversion, luminescence. AID 777. inhibition, % at 5 µM. P11712;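 active means blocking of liver enzyme CYP2C9 beyond about 50% at 5 µM, limit read from the data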
CYP2C19 act = increases human CYP2C19 enzyme activity; recombinant CYP2C19, luciferin-H EGE luminescence; hits give high values; 0 = fully inhibited enzyme, 1 = untreated enzyme; activation factor at 5 µM; 96,000 tested, under 10 active;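 active means activation factor of at least 2 at 5 µM in the primary screen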
Target sequence (P33261 whole entry, looked up): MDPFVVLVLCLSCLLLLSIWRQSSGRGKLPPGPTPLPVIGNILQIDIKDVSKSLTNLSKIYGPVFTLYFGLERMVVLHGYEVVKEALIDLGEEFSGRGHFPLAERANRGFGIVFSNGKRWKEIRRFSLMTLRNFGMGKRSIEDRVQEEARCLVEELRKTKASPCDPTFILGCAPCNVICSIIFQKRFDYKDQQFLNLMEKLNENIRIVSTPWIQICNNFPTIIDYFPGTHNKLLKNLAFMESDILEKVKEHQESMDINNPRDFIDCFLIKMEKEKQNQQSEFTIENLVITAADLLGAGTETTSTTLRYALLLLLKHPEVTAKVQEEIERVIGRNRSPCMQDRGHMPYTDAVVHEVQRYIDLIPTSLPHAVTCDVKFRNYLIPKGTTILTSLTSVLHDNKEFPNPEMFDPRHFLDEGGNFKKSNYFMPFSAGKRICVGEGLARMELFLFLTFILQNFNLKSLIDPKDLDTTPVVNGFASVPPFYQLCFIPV
CYP2C19 inh = human CYP2C19 inhibition; P33261; 21% of 96,000 active; CYP2C19 Supersomes, luciferin-H EGE luminescence, 30 min; AID 778; inhibition, % at 5 µM;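 active means CYP2C19 inhibition above a set limit at 5 µM in the primary screen, cut at about 50% in these data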
Large screens that a line does not name were inactive.

CCS(=O)(=O)Nc1ccc(Cc2ccc(NS(=O)(=O)CC)cc2)cc1	CYP2C9 inhib 87, CYP2C19 inh 70
Cc1cc(NC(=O)CCC(=O)N(Cc2cccs2)C(C(=O)NC2CCCC2)c2ccncc2)no1 (centres undefined)	CYP2C9 inhib 84.5, CYP2C19 inh 68.6
Cc1nc2ccccn2c1C(=O)NCc1cccnc1	none
COc1cc(-c2nnc(SCc3cccnc3)n2C)cc(OC)c1O	none
Cc1cc(C)c(C#N)c(SCc2ccc(C#N)cc2)n1	none
N#C/C(=C\c1cn(Cc2ccccc2)c2ccccc12)C(=O)NCc1ccco1	none (no result: CYP2C9 act, CYP2C9 inhib, CYP2C19 act, CYP2C19 inh)
C=C(C)Cn1c(-c2ccccc2)nc2ccccc21	CYP2C19 inh 69
Cc1cc(Cl)ccc1N(CC(=O)N=Nc1c(O)[nH]c2ccccc12)S(C)(=O)=O	CYP2C9 inhib 53, CYP2C19 inh 76
COc1cc(/C=N/NC(=O)CCN2CCN(C(c3ccccc3)c3ccccc3)CC2)ccc1O	none (no result: CYP2C9 act, CYP2C9 inhib, CYP2C19 act, CYP2C19 inh)
CCCCOc1ccc(-c2c(C#N)c(N)nc(SCC(N)=O)c2C#N)cc1	none
CCOC(=O)c1ccccc1NC(=O)CSc1nnnn1C1CCCCC1	CYP2C9 inhib 72.3
COc1cc(SC)ccc1C(=O)NCc1ccccc1	none (no result: CYP2C9 act, CYP2C9 inhib, CYP2C19 act, CYP2C19 inh)
CCn1c(-c2cc3ccccc3cc2O)n[nH]c1=S	CYP2C19 inh 52
CCCOc1ccc(-c2csc(NC(=O)CN3C(=O)CCC3=O)n2)cc1	none (no result: CYP2C9 act, CYP2C9 inhib, CYP2C19 act, CYP2C19 inh)
COC(=O)COC(=O)c1ccc(Oc2nc(OC)nc(N(C)C)n2)cc1	none
COc1cc(/C=C2\OC(=O)c3c(OC)cccc32)ccc1O	CYP2C9 inhib 95, CYP2C19 inh 97
Cc1nc(N2CCN(Cc3nc4ccccc4[nH]3)CC2)c2oc3ccccc3c2n1	CYP2C9 inhib 92, CYP2C19 inh 84
CC(=O)Nc1ccc(N2C(=O)CC(c3ccccc3)CC2=O)cc1	none (no result: CD11b adhes inh, Mac1 fbg enh)
Cc1ccc(CNC(=O)c2c(C)cc(=O)oc2C)cc1	CYP2C9 inhib 51
CC1=C(C#N)C(c2cn(-c3ccccc3)nc2-c2cccs2)C(C#N)=C(C)N1	CYP2C9 inhib 75, CYP2C19 inh 74
Cc1cccc(N(C(=O)Cn2nnc3ccccc32)C(C(=O)NCc2ccco2)c2ccncc2)c1 (centres undefined)	none
Cc1ccc(CS(=O)(=O)Cc2ccc(C(=O)NCc3cccnc3)o2)cc1	CYP2C19 inh 75.7 (no result: CD11b adhes inh, Mac1 fbg enh)
c1ccc(CCNc2nc3ccccc3s2)cc1	CYP2C9 inhib 82, CYP2C19 inh 97
COc1ccc(C2c3c(-c4cc(Cl)c(C)cc4O)n[nH]c3C(=O)N2Cc2cccnc2)cc1OC (centres undefined)	CYP2C9 inhib 93, CYP2C19 inh 86
Cc1ccc(-n2c(SCC(=O)Nc3ccc(N4CCOCC4)cc3)nc3ccccc3c2=O)cc1	none (no result: CYP2C9 act, CYP2C9 inhib, CYP2C19 act, CYP2C19 inh)
O=C(Nc1nc2c(s1)CCCC2)C1COc2ccccc2O1 (centres undefined)	none
O=C(COc1cccc(NC(=O)c2cccc([N+](=O)[O-])c2)c1)c1ccc(Br)cc1	CYP2C9 inhib 66 (no result: CD11b adhes inh, Mac1 fbg enh)
CS(=O)(=O)Nc1ccc(S(=O)(=O)Nc2nccs2)cc1	none
CCOC(=O)C(=O)/C(C#N)=C/Nc1ccc(F)cc1	none
CC(C)OCCCn1c(=N)c(C(N)=S)cc2c(=O)n3ccccc3nc21	CYP2C19 inh 79
CCOc1ccc(C2CC(c3ccc(OC)cc3)n3ncnc3N2)cc1 (centres undefined)	none
Fc1ccc(-c2nnc(CN3CCN(c4ncc(C(F)(F)F)cc4Cl)CC3)o2)cc1	none
O=C(NC(Nc1cc(C(F)(F)F)ccc1Cl)C(=O)c1ccccc1)c1ccccc1 (centres undefined)	none (no result: CD11b adhes inh, Mac1 fbg enh)
Cc1ccc(C(C(=O)NC2CCCCC2)N2CCN(C(=O)c3ccco3)CC2)cc1 (centres undefined)	none (no result: CD11b adhes inh, Mac1 fbg enh)
Cn1c2ccccc2c2cc(C(=O)N3CCOCC3)sc21	CYP2C9 act 2.5 (no result: CD11b adhes inh, Mac1 fbg enh)
COC(=O)c1oc2ccc(Br)cc2c1NC(=O)CCN1CCOCC1	CYP2C9 inhib 55.2
O=C(Nc1ccc(Cl)cc1)[C@@H]1[C@@H]2C(=O)N(c3ccc(Cl)cc3)C(=O)[C@@H]2[C@H]2C=CC=NN21	CYP2C9 inhib 59
COc1ccccc1NS(=O)(=O)c1cccc(NC(=O)NC2CCCCC2)c1	none (no result: CYP2C9 act, CYP2C9 inhib, CYP2C19 act, CYP2C19 inh)
Clc1ccc(-c2nnc(SCc3nc(-c4ccccc4)no3)o2)cc1	CYP2C9 inhib 70.7
N/N=c1\sc2ccccc2n1-c1ccccc1	none (no result: CD11b adhes inh, Mac1 fbg enh)
Cc1[nH]c(=O)[nH]c(=O)c1S(=O)(=O)N1CCCC(C(=O)NCc2ccco2)C1 (centres undefined)	CYP2C9 inhib 96.8, CYP2C19 inh 74.2
Fc1ccc(CSc2nnc(-c3cnccn3)n2Cc2ccco2)cc1	CYP2C9 inhib 77, CYP2C19 inh 70
C=CCOC(=O)C1=C(C)NC(=O)NC1c1cn(-c2ccccc2)nc1-c1cccs1 (centres undefined)	CYP2C9 inhib 79, CYP2C19 inh 68
COc1ccc(CCC(=O)NC2=NCCS2)cc1OC	CYP2C19 inh 61
COc1ccc(C(=O)COC(=O)[C@H](C)Nc2ccc(C(F)(F)F)cc2[N+](=O)[O-])cc1	CYP2C9 inhib 75
Cc1cc(C(=O)N(C)Cc2ccc(Br)cc2)no1	CYP2C19 inh 92.1
CC(C)CCNc1nc2c(c(=O)n(Cc3cccc(F)c3)c(=O)n2C)n1C	CYP2C9 inhib 84.7, CYP2C19 inh 88.0
Cn1c(Cn2nnc3ccccc32)nnc1SCC(=O)NCc1ccc2c(c1)OCO2	none
OCc1nc2ccccc2n1CCCOc1ccccc1	CYP2C19 inh 52.8
CCOc1ccc(CCNC(=O)C(C)n2nc(C)n3c(cc4occc43)c2=O)cc1OCC (centres undefined)	CYP2C9 inhib 62
Cc1cccc(Nc2ncccc2C(=O)NCc2cccs2)c1C	CYP2C9 inhib 57 (no result: CD11b adhes inh, Mac1 fbg enh)
CN(C)c1ccc(NC(=O)Oc2ccccc2)cc1	CYP2C19 inh 91
COc1ccc(CN2CC(C(=O)NCCCOC(C)C)CC2=O)cc1 (centres undefined)	none
Cc1cccc(C)c1N1CCN(c2nc(N(C)C)oc(=O)c2C#N)CC1	CYP2C9 inhib 74, CYP2C19 inh 95 (no result: CD11b adhes inh, Mac1 fbg enh)
Cc1ccc(C)c(NC(=O)CS(=O)(=O)c2c[nH]c3ccccc23)c1	CYP2C9 act 3.1, CYP2C19 inh 70
CCOC(=O)Cn1c(=O)oc2cc(S(=O)(=O)NCc3ccccn3)ccc21	none
NS(=O)(=O)c1ccc(CCNc2ncnc3sccc23)cc1	CYP2C19 inh 83
COc1ccc(-n2c(COc3ccccc3)nnc2SCc2ccc(C#N)cc2)cc1	CYP2C9 inhib 92.6, CYP2C19 inh 96.0
CCOc1ccc(CN(C(=O)c2oc3cc(C)ccc3c2C)C2CCS(=O)(=O)C2)cc1 (centres undefined)	CYP2C9 inhib 87, CYP2C19 inh 73
CCOC(=O)c1c(NC(C)=O)sc2c1CCCNC2=O	none
O=Cc1ccc2noc(-c3ccc(F)cc3)c2c1	none
CCOc1ccc2[nH]cc(C(=O)N3CCN(CC)CC3)c(=O)c2c1	none
CCOC(=O)C1=C(N)OC2=C(C(=O)CC(C)(C)C2)C1c1ccccc1OCC#N (centres undefined)	CYP2C9 inhib 79, CYP2C19 inh 71
Cc1ccc(C)c(NC(=O)CCCCCCCCCCC2COCCO2)c1 (centres undefined)	none (no result: CYP2C9 act, CYP2C9 inhib, CYP2C19 act, CYP2C19 inh)
